Compound activity deposited in PubChem BioAssay by National Center for Advancing Translational Sciences (NCATS).
HCMV inh – blocks human cytomegalovirus replication. HFF cells, HCMV-luciferase reporter, 72 h; stronger effect = lower value. activity change, negative = inhibition, % at 57.5 µM. 4.5% of 410,000 active. AID 1259415; in the data active means activity change below about -60%; inconclusive means no clear call, values can overlap the other calls; inactive means above about -39%; further: on the % scale 0 is the no-effect control and ±100 the full control effect
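Two compound doses tested in HFFs infected with HCMV-luciferase, MOI 1 PFU/cell, 72 h at 37C. Lysate luminescence read with OneGlo; data normalized against buffer-only and 10uM Salinomycin inhibitor controls.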
HCV inh – blocks hepatitis C virus; Potency, µM (series often up to 41.8 µM), without a hit: at the top dose activity change, negative = inhibition, most hits filed as inhibitors; AID 651820; 3.4% of 340,000 active; Huh7.5.1 HCVcc-Cre infection, luciferase reporter, 44 h; further: potency means the concentration at half of the fitted maximal effect; on the % scale 0 is the no-effect control and ±100 the full control effect
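HCVcc-Cre virus at an moi near 0.5 was added right after compound to cells cultured 4 h from seeding (1,000 cells/well). Luciferase activity was determined 44 h later, 15 min after substrate addition at RT.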
Sm TGR inh – blocks Schistosoma mansoni thioredoxin glutathione reductase | Q962Y6 | purified TGR, DTNB reduction, TNB absorbance 405 nm | Potency, µM (titrated, usually from 114 µM), without a hit: at the top dose activity change, negative = inhibition, hits mostly inhibitors | 3% of 360,000 active | AID 485364; further: potency means the concentration at half of the fitted maximal effect; on the % scale 0 is the no-effect control and ±100 the full control effect; nearly all actives have a fitted effect of over 60% in size
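TGR 20 nM + NADPH 100 uM (dispensed conc.), cpd preinc 15 min RT; start with NADPH (500 uM addition) then DTNB (15 mM addition). Kinetic TNB absorbance, 405 nm filter. Four-parameter Hill fit across titration.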
SARS PLpro yeast – blocks SARS-CoV papain-like protease in a yeast assay. Potency, µM (highest dose often 32.9 µM), inactives show at the top dose activity, positive = growth rescue, most hits filed as activators. 0.19% of 330,000 active. AID 485353. S. cerevisiae expressing SARS-CoV PLpro, growth rescue; calls by dose curve; further: potency means the concentration at half of the fitted maximal effect; 0% is about no effect; nearly all actives have a fitted effect of over 55% in size
Pf growth 48h – P. falciparum growth inhibition at 48 hours (one generation); P. falciparum luciferase growth in erythrocytes, 48 h; Potency, µM (series often up to 28.7 µM), without a hit: at the highest dose activity change, negative = inhibition, actives largely listed as inhibitors; 5.9% of 310,000 active; further: potency means the concentration at half of the fitted maximal effect; on the % scale 0 is the no-effect control and ±100 the full control effect
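Growth was read as firefly luciferase luminescence after a 48 h, 37 C, 5% CO2 exposure of compounds to reporter-bearing P. falciparum cultures (0.1% parasitemia, 2% hematocrit final) in Albumax-supplemented RPMI 1640.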
Pf growth 96h – P. falciparum growth inhibition at 96 hour, primary screen for plastid delayed-death inhibitors; P. falciparum luciferase reporter growth, 96 h; Potency, µM (top dose mostly 28.7 µM), without a hit: at the highest dose activity change, negative = inhibition, hits mostly inhibitors; 6.9% of 320,000 active; AID 504834; further: potency means the concentration at half of the fitted maximal effect; on the % scale 0 is the no-effect control and ±100 the full control effect
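Delayed-death screen, second-generation endpoint: infected erythrocytes, 2% hematocrit, 0.05% parasitemia final; 96 hours at 37 C, 5% CO2; luciferase detection reagent; luminescence decrease equals reduced growth.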
An asterisk follows results filed as active; ? = inconclusive; nt = not tested or not shown; ! = repeats disagree. Rows were chosen to be rich in hits. Some 15% of all compounds tested hit in one or more screens of this group. Unless noted, the call rests on the fitted dose curve; in most records, active means well fitted curve in the direction sought with a large enough effect; inconclusive means small, poorly fitted or top-dose-only effect, or another doubt; inactive means no such curve, though single readings can be large; an effect the other way counts as inactive or inconclusive.

SMILES	HCMV inh	HCV inh	Sm TGR inh	SARS PLpro yeast	Pf growth 48h	Pf growth 96h
COc1ccc(Cc2nnc(SCC(=O)Nc3ccccc3C)n(N)c2=O)cc1	-19	-23%	-5%	-1%	-25%	2%
COc1ccc(C(=O)N2CCCN(C)CC2)cc1S(=O)(=O)N1CCCc2ccccc21	92	-15%	-16%	-3%	-17%	?
COc1ccc(-n2nc([N+](=O)[O-])c(=NCc3ccc4c(c3)OCO4)n2O)cc1	-10	?	-4%	-6%	243%	7.4µM*
O=c1sc2ccccc2c(N2CCOCC2)c1[N+](=O)[O-]	7	5%	40µM*	-9%	-13%	28%
Cc1ccccc1Nc1nc(NCc2ccco2)c2ccccc2n1	?	?	-31%	-3%	?	5%
CC1=Nc2cc(C(=O)N3CCCCC3)ccc2Sc2ccc(C)cc21	-15	-1%	8%	3%	9.3µM*	32%
CC(C)OCCCn1c(=O)c2ccccc2n2c(CCC(=O)O)nnc12	-18	16%	-2%	3%	nt	1.7µM*
CCc1ccccc1NC(=S)N(Cc1cccnc1)Cc1ccco1	-31	17%	-2%	12%	?	8.3µM*
Cc1cc2ncn(C3CC(=O)N(Cc4ccc(N5CCCC5=O)cc4)C3=O)c2cc1C (stereo unspecified)	10	2%	?	4%	19%	8.3µM*
CCCCCn1c(=O)c(-c2nc3ccccc3[nH]2)c(O)c2ccccc21	-8	?	nt	0%	?	23%
CC1=CC(c2ccccc2)n2nc(NC(=O)CCC(=O)O)nc2N1 (stereo unspecified)	-32	-1%	13µM*	0%	?	?
CC(C)CC(=O)/C(=C\c1ccc(Cl)cc1Cl)n1cncn1	nt	?	22µM*	-91%	?	?
CC1Sc2ccc(S(=O)(=O)N3CCN(c4ccccc4)CC3)cc2NC1=O (stereo unspecified)	?	?	4%	5%	-10%	?
O=C(Oc1c(CN2CCOCC2)cc(Cl)c2cccnc12)c1cccs1	-98*	?	?	?	2.6µM*	0.74µM*
CCN1C(=O)NC(c2ccccc2)C1=O (stereo unspecified)	-13	-6%	-9%	nt	0%	0%
O=C(NCc1ccco1)c1cc(-c2ccncc2)nc2ccccc12	-3	-10%	-32%	0%	2.1µM*	?
O=c1c2sc3ccccc3c2n(Cc2cccc(Cl)c2)c(=O)n1Cc1ccccc1	?	nt	2%	nt	nt	nt
CCn1c(SCC(=O)NC2CC2)nnc1-c1ccc(C)cc1	-32	5%	-22%	-3%	15%	3%
CC(C)OCCCNc1ncc2c(n1)CC(c1cccs1)CC2=O (stereo unspecified)	29	0%	4%	-1%	?	13µM*
CCOCCCNC(=O)CCn1ccc2cc(S(=O)(=O)N3CCCC3)ccc21	-27	11%	4%	5%	?	10µM*
COc1ccc(-c2noc3c2-c2nc(-c4cccc(C)c4)sc2CC3)cc1	38	1%	-9%	3%	18%	-6%
CCc1ccc(/C=N/n2c(C)cc(C)c(C#N)c2=O)cc1	-9	1%	5%	16%	9.3µM*	1.7µM*
OCC1OC(n2cnc3c(NCCc4ccccc4)ncnc32)C(O)C1O (stereo unspecified)	33	6%	nt	nt	nt	nt
Nc1c(C(=O)NCC2CCCO2)c2nc3ccccc3nc2n1Cc1ccco1 (stereo unspecified)	8	-8%	0%	0%	9.3µM*	-10%
CCn1cc(C(=O)O)c(=O)c2cc(F)c(N3CCN(C(=S)NC(=O)c4ccc(F)cc4)CC3)cc21	-27	-11%	-17%	-1%	?	?
